Experimental data published in PubChem BioAssay.

Target: Concanavalin-A (Canavalia ensiformis) (UniProt P02866)
Experiment: ConA small-molecule binders, primary screen, artefact control for SMM control protein annotation, biochemical, small-molecule microarray, Alexa647 label, 635 nm (AID 1127);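 further: z combines 667 nm emission intensity with signal-to-noise across three replicate slides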
Conditions: ConA-A647 binding fluorescence, higher = more signal

Concanavalin-A (Canavalia ensiformis), sequence (P02866 whole entry, looked up): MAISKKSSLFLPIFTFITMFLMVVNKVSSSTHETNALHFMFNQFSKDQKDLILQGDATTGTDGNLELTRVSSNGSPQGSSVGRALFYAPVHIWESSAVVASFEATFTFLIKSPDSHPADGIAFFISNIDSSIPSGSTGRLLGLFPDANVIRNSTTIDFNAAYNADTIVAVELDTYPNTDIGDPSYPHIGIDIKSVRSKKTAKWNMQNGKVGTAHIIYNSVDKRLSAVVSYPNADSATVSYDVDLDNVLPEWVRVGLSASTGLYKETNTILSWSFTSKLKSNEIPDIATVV

Row | Structure (SMILES) | composite z-score
1 | COC(=O)[C@H](CCSC)NC(=O)CC=C[C@@H](C)CO | 0.483
2 | C[C@H]1CC[C@@H](C(=O)O)N[C@@H]1c1cccc(N2CCCC2=O)c1 | 0.116
3 | C#CCCCON=C1C[C@@H](O)[C@@H](O)[C@@H]2[C@@H]3C(=O)N([C@@H](C)c4ccccc4)C(=O)[C@@H]3CC[C@@H]12 | 0.123
4 | COC(=O)[C@H](C)NC(=O)CCC1CC(OC(=O)NCc2ccc3c(c2)OCO3)CC2(CCCC(COC(=O)NCc3ccccc3)O2)O1 (some centres undefined) | 0.829
5 | CCOC(=O)CCN1C(=O)[C@H]2[C@H]3[C@H](O)[C@H](O)CC(=NNC(=O)OCC)[C@H]3CC[C@H]2C1=O | -2.61
6 | CC(C)(C)N1C(=O)[C@H]2[C@@H]3C(=CC[C@H]2C1=O)C(=O)[C@H]1O[C@H]1[C@H]3O | -0.721
7 | O=C1[C@H]2[C@H]3[C@H](O)[C@H](O)CC(=NO[C@@H]4O[C@H](CO)[C@@H](O)[C@H](O)[C@H]4O)[C@@H]3CC[C@H]2C(=O)N1C1CCCCC1 | 0.601
8 | COc1ccc(COC(=O)NN=C2C[C@@H](O)[C@@H](O)[C@@H]3[C@@H]4C(=O)N([C@@H](C)c5ccccc5)C(=O)[C@@H]4CC[C@@H]23)cc1 | 0.162
9 | COc1ccc(COC(=O)NN=C2C[C@@H](O)[C@@H](O)[C@@H]3[C@@H]4C(=O)N(Cc5ccccc5)C(=O)[C@@H]4CC[C@@H]23)cc1 | 0.0738
10 | CC(C)[C@@H](OCc1ccccc1)[C@H](C)C=NO[C@@H](C)c1cn([C@H](CO)Cc2ccccc2)nn1 | -0.36
11 | CCOC(=O)[C@H](Cc1ccccc1)NC(=O)CCC1CC(OC(=O)NCc2ccc3c(c2)OCO3)CC2(CCCC(COC(=O)NCCOc3ccccc3)O2)O1 (some centres undefined) | 1.13
12 | COC(=O)[C@H](C)NC(=O)CCC1CC(OC(=O)NCc2ccc3c(c2)OCO3)CC2(CCCC(COC(=O)NCCCN3CCCC3=O)O2)O1 (some centres undefined) | 0.872
13 | O=C(NN=C1C[C@@H](O)[C@@H](O)[C@@H]2[C@@H]3C(=O)N(Cc4ccc5c(c4)OCO5)C(=O)[C@@H]3CC[C@@H]12)OCc1ccccc1 | -0.0653
14 | CCN1C(=O)[C@H]2[C@H]3[C@H](O)[C@H](O)CC(=NOCC[C@@H]4C=C[C@H](OC(C)=O)[C@@H](COC(C)=O)O4)[C@@H]3CC[C@H]2C1=O | 0.544
15 | COC(=O)[C@H](C)NC(=O)CCC1CC(OC(=O)NCc2ccc3c(c2)OCO3)CC2(CCCC(COC(=O)NCCC(C)C)O2)O1 (some centres undefined) | 0.0667
16 | CO[C@H]1COC(=O)CC=C[C@H](C)[C@H](OC)COC(=O)[C@@H](C)NC(=O)CC=C[C@@H]1C | -0.898
17 | O=C1C=C[C@@H](O)[C@@H]2[C@@H]3C(=O)N(Cc4ccccc4)C(=O)[C@@H]3CC[C@@H]12 | 0.619
18 | CCOC(=O)[C@H](Cc1ccccc1)NC(=O)CCC1CC(OC(=O)NCc2ccc3c(c2)OCO3)CC2(CCCC(COC(=O)NCCc3ccc(Cl)cc3)O2)O1 (some centres undefined) | 0.814
19 | COc1ccc(-c2cnnc(CCCn3ccnc3-c3ccccc3)n2)cc1 | 0.418
20 | CCOC(=O)NN=C1C[C@@H](O)[C@@H](O)[C@@H]2[C@@H]3C(=O)N(c4ccc(F)cc4F)C(=O)[C@@H]3CC[C@H]12 | 0.0692
21 | C#CCCCON=C1C[C@@H](O)[C@@H](O)[C@@H]2[C@@H]3C(=O)N(CC)C(=O)[C@@H]3CC[C@H]12 | -0.357
22 | C[C@H]1CC[C@@H](C(=O)O)N[C@@H]1c1ccc(C#Cc2ccccc2)cc1 | 1.1
23 | COC(=O)[C@H](C)NC(=O)CCC1CC(OC(=O)NCc2cccc3ccccc23)CC2(CCCC(COC(=O)NCc3ccccc3)O2)O1 (some centres undefined) | 0.984
24 | CC(=O)OC[C@H]1O[C@H](CC=NOC[C@@H](O)[C@H]2O[C@@H]3OC(C)(C)O[C@@H]3[C@H]2O)C=C[C@@H]1OC(C)=O | 0.976
